This is part of a sample that, as a whole, favours compounds with a hit. Of some 83,000 tested, about 20% had one in any assay.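 Activity criterion: percent growth below 10, measured after cells in 96-well plates were exposed to a single compound concentration for 48 hours.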 Values without a mark were called inactive. Activity calls are given as the source filed them.

The values that follow come from PubChem BioAssay (NCI).

Test systems include NCI-H23 lung; NCI-H226 lung; NCI-H322M lung; HOP-62 NSCLC; NCI-H460 lung; NCI-H522 lung; A549/ATCC NSCLC; 786-0 renal; COLO 205 colon; DU-145 prostate; K-562 leukemia; MALME-3M melanoma; MDA-MB-231 breast; RXF 393 renal; SF-268 CNS; SF-295 CNS; SF-539 CNS; UACC-257 melanoma; M14 melanoma; HCT-15 colon.
Holding throughout (experiment): NCI-60 one-dose screen, 48 h (100 = growth as untreated, 0 = no growth, -100 = all killed)
Common to all, as to conditions: 10 µM unless noted

Consider `CCn1c2c(c3ccccc31)SC1c3cccn3CCN1C2=S` (stereo not given), for which the growth in the assay with NCI-H23 lung was 93.7%; in the assay with NCI-H226 lung, 108%; with NCI-H322M lung, 89.8%; in the assay on HOP-62 NSCLC, 103%; in the assay on NCI-H460 lung it was 98.9%; in the assay on NCI-H522 lung, 82.1%. Also, the growth in the assay with A549/ATCC NSCLC was 88.5%; in the assay on 786-0 renal, 102%; in the assay on COLO 205 colon it was 109%; in the assay on DU-145 prostate, 102%; in the assay with K-562 leukemia, 105%; with MALME-3M melanoma, 112%. The growth in the assay on MDA-MB-231 breast was 96.7%; in the assay with RXF 393 renal, 151%; with SF-268 CNS, 96.4%; with SF-295 CNS it was 106%; in the assay on SF-539 CNS, 97.9%; with UACC-257 melanoma it was 98%. Further, the growth in the assay with M14 melanoma is 94.4%; with HCT-15 colon, 82.3%.

On to `O=C(c1nn(-c2ccc(Cl)cc2)cc1O)n1nc(C(F)(F)F)cc1-c1ccccc1`, for which the growth with NCI-H23 lung was 32.8%; in the assay on NCI-H226 lung it was 52.7%; in the assay with NCI-H322M lung, -1.34% (active); in the assay on HOP-62 NSCLC it was 34.6%; in the assay on NCI-H460 lung it was 34.9%; in the assay with NCI-H522 lung it was 21.2%. Further, the growth is 47.4% in the assay on A549/ATCC NSCLC; 42.9% in the assay on 786-0 renal; 7.24% (active) with COLO 205 colon; 49.2% in the assay with DU-145 prostate; 18.6% in the assay on K-562 leukemia; 107% in the assay on MALME-3M melanoma. For the same compound, the growth in the assay on MDA-MB-231 breast was 54.6%; with RXF 393 renal, 55.1%; with SF-268 CNS, 42.3%; in the assay with SF-295 CNS it was -0.429% (active); in the assay on SF-539 CNS, 45.6%; with UACC-257 melanoma, 53.3%. The growth was 43.4% in the assay with M14 melanoma and 30.2% in the assay on HCT-15 colon.

As to `CC(C)[O-].CC(C)[O-].CN(CCN(C)Cc1cc(F)cc(F)c1[O-])Cc1cc(F)cc(F)c1[O-].[Ti+4]`, the growth was 6.91% (active) in the assay on NCI-H23 lung; 25.6% with NCI-H226 lung; 0.494% (active) in the assay with NCI-H322M lung; -5.62% (active) in the assay on HOP-62 NSCLC; -27.8% (active) in the assay with NCI-H460 lung; -32.3% (active) with NCI-H522 lung. The growth in the assay on A549/ATCC NSCLC was 2.03% (active); in the assay on 786-0 renal, 19.1%; with COLO 205 colon, 1.34% (active); in the assay on DU-145 prostate, 17.7%; in the assay on K-562 leukemia, 8.81% (active); in the assay on MALME-3M melanoma, -55.4% (active). In addition, the growth with MDA-MB-231 breast is 11%; in the assay with RXF 393 renal it was -79.1% (active); with SF-268 CNS, 6.13% (active); in the assay on SF-295 CNS, -9.78% (active); with SF-539 CNS, -0.0224% (active); in the assay with UACC-257 melanoma it was 17.1%. Moreover, the values for the growth in the assay with M14 melanoma and in the assay with HCT-15 colon were -41.9% (active) and 15.5%, respectively.

On to `C=C(C[C@](O)(C(=O)/C=C/c1ccc(Cl)cc1)C(=O)OC)c1ccccc1`, for which the growth with NCI-H23 lung was 64.4%; in the assay with NCI-H226 lung it was 89.7%; with NCI-H322M lung, 90.3%; with HOP-62 NSCLC it was 54%; with NCI-H460 lung, 88.6%; with NCI-H522 lung, 66%. The growth in the assay with A549/ATCC NSCLC was 74.4%; in the assay on 786-0 renal it was 84%; in the assay with COLO 205 colon, 60.4%; in the assay with DU-145 prostate, 97.4%; in the assay with K-562 leukemia it was 50.7%; in the assay on MALME-3M melanoma, 95.7%. The growth in the assay with MDA-MB-231 breast is 71%; with RXF 393 renal it was 52.5%; in the assay on SF-268 CNS, 87.4%; in the assay on SF-295 CNS, 98.9%; in the assay on SF-539 CNS it was 75.8%; in the assay on UACC-257 melanoma, 91.7%. The growth with M14 melanoma was 84.1%; in the assay with HCT-15 colon, 3.71% (active).

Take `CSC1=Nc2c(c(C)c(-c3ccccc3)n2CCCN2CCCCC2)C2=NC(=O)C[C@H](C)N12`: the growth in the assay with NCI-H23 lung was 63.1%; with NCI-H226 lung, 68.9%; in the assay with NCI-H322M lung it was 62.1%; in the assay with HOP-62 NSCLC, 81.6%; with NCI-H460 lung it was 38.3%; in the assay with NCI-H522 lung, 35.5%. The growth with A549/ATCC NSCLC was 32.2%; in the assay on 786-0 renal it was 80.1%; in the assay on COLO 205 colon, -87% (active); in the assay with DU-145 prostate, 47.6%; with K-562 leukemia, 11.6%; in the assay on MALME-3M melanoma it was 56.5%. Further, the growth in the assay with MDA-MB-231 breast was 69.6%; with RXF 393 renal it was 56.4%; in the assay on SF-268 CNS, 66.2%; in the assay with SF-295 CNS, 38.9%; in the assay on SF-539 CNS it was 79%; with UACC-257 melanoma, 41.3%. Further, the growth in the assay on M14 melanoma was 59.8%; in the assay with HCT-15 colon, 81.2%.

With `COc1ccc(OC)c(/C=C/c2nc(=S)n(-c3ccc(Cl)cc3)[nH]2)c1`, the growth was 48.7% in the assay with NCI-H23 lung; 73.3% with NCI-H226 lung; 100% in the assay on NCI-H322M lung; 69.7% in the assay on HOP-62 NSCLC; 38.9% in the assay with NCI-H460 lung; 82.1% with NCI-H522 lung. Moreover, the growth is 66.3% in the assay with A549/ATCC NSCLC; 58.9% in the assay with 786-0 renal; 104% in the assay with COLO 205 colon; 87.6% in the assay with DU-145 prostate; 22.4% in the assay on K-562 leukemia; 29.8% in the assay with MALME-3M melanoma. Also, the growth in the assay on MDA-MB-231 breast is 87.2%; in the assay with RXF 393 renal it was 51.9%; in the assay with SF-268 CNS it was 73.7%; with SF-295 CNS, 31.2%; with SF-539 CNS it was 39.5%; in the assay on UACC-257 melanoma, 77.6%. In addition, the growth in the assay on M14 melanoma is 31%; in the assay on HCT-15 colon, 41.2%.
